CFTR F508del cor = CFTR F508del correction in bronchial cells | CFBE cells, YFP halide quenching; stimulated with forskolin plus potentiator P3; % fluorescence drop versus neutral controls | activity (quench increase), % at 7.58 µM | 350,000 tested, 0.36% active | AID 720511;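 active means mean added fluorescence quench of at least 8% versus neutral control, with both replicates also reaching 8%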;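 further: cells transiently co-express mutant CFTR-F508del with the halide-sensitive YFP; corrector assay measuring rescue of mutant channel to the surface after 24 h compound exposure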
ERAP1 HTS inh = ERAP1 (human) enzyme inhibition. 340,000 tested, 0.15% active. inhibition, % at 10.7 µM. recombinant ERAP1, Leu-AMC fluorescence, 60 min. Q9NZ08;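 active means mean replicate inhibition of at least 30%, or all replicates individually reaching that 30% level; inactive means mean below 30% and not every replicate reaching it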;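 further: 0% = neutral control wells and 100% = L-leucinethiol positive control wells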
Target sequence (Q9NZ08 whole entry, looked up): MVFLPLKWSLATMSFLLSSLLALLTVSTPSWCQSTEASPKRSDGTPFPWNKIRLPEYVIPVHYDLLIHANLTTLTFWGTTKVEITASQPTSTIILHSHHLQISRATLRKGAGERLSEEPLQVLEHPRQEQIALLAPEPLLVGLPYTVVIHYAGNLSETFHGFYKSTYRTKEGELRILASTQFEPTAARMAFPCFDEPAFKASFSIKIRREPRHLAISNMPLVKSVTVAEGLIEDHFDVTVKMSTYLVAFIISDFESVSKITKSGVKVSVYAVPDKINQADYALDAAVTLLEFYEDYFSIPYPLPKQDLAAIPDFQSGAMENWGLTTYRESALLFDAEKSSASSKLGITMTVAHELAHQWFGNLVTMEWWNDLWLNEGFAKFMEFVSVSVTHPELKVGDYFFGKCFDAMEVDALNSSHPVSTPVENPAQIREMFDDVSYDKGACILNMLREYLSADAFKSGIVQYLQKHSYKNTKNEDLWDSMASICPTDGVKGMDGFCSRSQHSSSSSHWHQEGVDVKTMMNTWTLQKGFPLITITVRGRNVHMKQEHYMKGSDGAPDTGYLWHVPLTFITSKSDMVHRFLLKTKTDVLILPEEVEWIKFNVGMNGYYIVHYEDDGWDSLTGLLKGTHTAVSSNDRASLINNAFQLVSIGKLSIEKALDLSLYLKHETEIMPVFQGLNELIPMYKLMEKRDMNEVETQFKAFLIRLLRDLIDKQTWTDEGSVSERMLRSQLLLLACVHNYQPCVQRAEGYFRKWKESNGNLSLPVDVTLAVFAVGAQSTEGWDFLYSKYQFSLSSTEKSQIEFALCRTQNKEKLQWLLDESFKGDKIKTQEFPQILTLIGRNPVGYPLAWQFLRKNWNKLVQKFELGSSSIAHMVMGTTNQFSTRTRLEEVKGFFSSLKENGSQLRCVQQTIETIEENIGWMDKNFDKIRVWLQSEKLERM
ARNT-TACC3 inh = disruptors of human ARNT/TACC3 interaction; inhibition, % at 9.99 µM; 390,000 tested, 0.66% active; Q9Y6A5; AlphaScreen His-ARNT PAS-B/GST-TACC3 binding, luminescence; TACC3 fragment carries E629A point mutation;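 active means mean inhibition of replicates at least 50% and at least half of replicates each reaching 50%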;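 further: 0% = complete ARNT plus TACC3 wells and 100% = ARNT alone without TACC3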
PvdQ acylase = blocks Pseudomonas aeruginosa PvdQ acylase activity | purified PvdQ acylase, fluorescence plate reader | inhibition, % at 10 µM | 340,000 tested, 0.063% active; in the data active means inhibition above about 30%, passing the limit was not always enough;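 further: 0% = vehicle neutral wells and 100% = reference inhibitor wells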
Ecoli rRNA inh = selective bacterial rRNA inhibition in E. coli; GFP signal change (wild-type ribosome), % (concentration not given with the values); 350,000 tested, 1.6% active; AID 720706; E. coli WT GFP vs humanized-ribosome RFP mutants, fluorescence, 24 h; stronger effect = lower value; DMSO median 0, no signal -100;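 active means significant combined selectivity score with lowered wild-type GFP, culture density cut under 30%, mutant RFP and density less affected; inactive means any of these conditions unmet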
ARNT Alpha ctr = AlphaScreen artifact in ARNT/TACC3 counter-screen; His-ARNT PASB-GST AlphaScreen artifact counter-screen, luminescence; shares compounds with ARNT-TACC3 inh; AC50, µM (top dose mostly 68 µM), for inactives: at the highest dose activity change, negative = signal decrease; 1,200 tested, 50% active;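 active means every separate test run was called active for a drop in luminescence, with AC50 within twice the top valid dose, actives reach about 71 µM in these data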
* = called active by the depositor. Hits are enriched below; roughly 2.1% of the tested compounds scored in any of these assays.

Screening Cc1c(CCC(=O)O)c(=O)oc2c(C)c3occ(-c4ccc(Cl)cc4)c3cc12 returned CFTR F508del cor 5, ERAP1 HTS inh 5, ARNT-TACC3 inh 56*, PvdQ acylase -2, Ecoli rRNA inh -21 and ARNT Alpha ctr 62µM*.
`O=C(COC(=O)c1ccc([N+](=O)[O-])s1)NCCc1ccccc1` gave ERAP1 HTS inh 3, ARNT-TACC3 inh 50*, PvdQ acylase 7, Ecoli rRNA inh -10 and ARNT Alpha ctr -19%.
Cc1ccc(S(=O)(=O)/N=C(/Nc2ccc(F)cc2F)c2ccccc2)cc1 was read as CFTR F508del cor 4, ERAP1 HTS inh 0, ARNT-TACC3 inh -4, PvdQ acylase -5 and Ecoli rRNA inh -5.
Screening CSc1ccc(/C=N/Nc2nc(C)cc(=O)[nH]2)cc1 returned CFTR F508del cor -2, ERAP1 HTS inh 2, ARNT-TACC3 inh 14, PvdQ acylase 3 and Ecoli rRNA inh -6.
CCCc1nnc(NS(=O)(=O)c2ccc(C)cc2)o1 was read as CFTR F508del cor 0, ERAP1 HTS inh 2, ARNT-TACC3 inh 64*, PvdQ acylase 4, Ecoli rRNA inh 7 and ARNT Alpha ctr 0%.
CC(C)CC#Cc1ccc2c(c1)O[C@H](CN(C)C(=O)CN(C)C)[C@H](C)CN([C@@H](C)CO)S2(=O)=O was read as CFTR F508del cor -1, ERAP1 HTS inh -4, ARNT-TACC3 inh 4 and Ecoli rRNA inh 3.
For Cc1nnc(NC(=O)CSc2nnc(CNC(=O)c3ccc(S(=O)(=O)N(C)C)cc3)o2)s1 the results were CFTR F508del cor 1, ERAP1 HTS inh 3, ARNT-TACC3 inh 63*, PvdQ acylase 9, Ecoli rRNA inh 16 and ARNT Alpha ctr -2%.
`C[C@@H]1CCCCO[C@H](CN(C)S(=O)(=O)c2ccccc2)[C@@H](C)CN([C@@H](C)CO)C(=O)c2cc(NS(=O)(=O)c3ccc(F)cc3)ccc2O1` gave CFTR F508del cor 2, ERAP1 HTS inh 1 and Ecoli rRNA inh -1.
For COc1cc(C2C(C#N)=C(N)Oc3n[nH]c(C)c32)ccc1OC(=O)c1ccccc1 (stereo not given) the results were ARNT-TACC3 inh 60*, PvdQ acylase -15 and ARNT Alpha ctr -26%.
COc1ccc2c3c([nH]c2c1)[C@H](CO)N(C(C)=O)CC31CN(C(=O)Nc2ccccc2F)C1 was read as CFTR F508del cor 0 and Ecoli rRNA inh 1.
N#Cc1c(SCc2ccc(Cl)cc2)sc(C(=O)c2ccccc2)c1N was read as ARNT-TACC3 inh -6 and PvdQ acylase -3.
For COc1cc2c(c(OC)c1OC)-c1ccc(OC)c(=O)cc1[C@@H](NC(C)=O)CC2 the results were CFTR F508del cor -2, ERAP1 HTS inh -2, ARNT-TACC3 inh 4, PvdQ acylase 4 and Ecoli rRNA inh 8.
Screening c1ccc(-c2nnc(-c3ccccn3)nc2NCC2CCCCC2)cc1 returned ARNT Alpha ctr 3.1µM*.
`CC(C)C[C@H](NC(=O)[C@@H](O)[C@H](N)Cc1ccccc1)C(=O)O` gave CFTR F508del cor 3 and Ecoli rRNA inh 2.
`O=c1oc2ccccc2c(Nc2ccccc2O)c1[N+](=O)[O-]` gave CFTR F508del cor -4, ERAP1 HTS inh 8, ARNT-TACC3 inh -15, PvdQ acylase -10 and Ecoli rRNA inh 10.
`Cc1[nH]n(-c2ccccc2)c(=O)c1/C=N/N(c1ccccc1)c1ccccc1` gave CFTR F508del cor 1, ERAP1 HTS inh 5, ARNT-TACC3 inh 55*, PvdQ acylase -4, Ecoli rRNA inh -15 and ARNT Alpha ctr 23µM*.
For CCN(CC)C(=O)CSc1nnc(-c2ccccn2)n1-c1ccc(C)c(C)c1 the results were ARNT-TACC3 inh 52*, PvdQ acylase -17 and ARNT Alpha ctr -9%.

Screening data from PubChem BioAssay.
